# From the antibiotic and cytotoxicity screens of Wong et al. (2023)
# Out of some 39,000 compounds screened, about 3,300 (8.5%) were called active. This excerpt belongs to a sample that is enriched for actives.
# System: HepG2
# Assay: cytotoxicity call (relative viability < 0.9)
# Details: 10 µM
row,SMILES,cytotoxicity call
1,COc1ccc(S(=O)(=O)Nc2ccc3c(c2)CC(=O)N([C@@H](C)CO)C[C@@H](C)[C@H](CN(C)S(=O)(=O)c2ccccc2)O3)cc1,inactive
2,CC(C)C[C@H](N)C(=O)N[C@@H](C)C(=O)O,active
3,COc1ccc([C@@H]([C@H](Cc2ccccc2)OC(C)=O)N2C[C@@H](CC(=O)N(C)C)[C@@H]3[C@H]([C@@H]2Cc2ccccc2)N(C)O[C@H]3c2ccccc2)cc1,inactive
4,COc1ccc(S(=O)(=O)Nc2ccc3c(c2)C(=O)N([C@@H](C)CO)C[C@@H](C)[C@H](CN(C)C(=O)c2ccccc2)OCCCC[C@@H](C)O3)cc1,inactive
5,COc1ccc(NC(=O)N(C)C[C@H]2OCCCC[C@@H](C)Oc3ccc(NC(=O)C4CCCCC4)cc3C(=O)N([C@H](C)CO)C[C@@H]2C)cc1,inactive
6,CN(C)C(=O)c1ccc(-c2cccc(-c3nc(C(=O)NC4CCCCC4)cc4c3[C@H](CCO)N([S@@](=O)C(C)(C)C)C4)c2)cc1,inactive
7,C[C@H](CO)N1C[C@H](C)[C@H](CN(C)Cc2ccc(Oc3ccccc3)cc2)Oc2ccc(NC(=O)Cc3cn(C)c4ccccc34)cc2C1=O,active
8,C[C@@H]1CN([C@@H](C)CO)C(=O)Cc2cc(NC(=O)Nc3cccc4ccccc34)ccc2O[C@H]1CN(C)Cc1ccc2c(c1)OCO2,active
9,COc1cccnc1N,inactive
10,C[C@@H]1CCCCO[C@@H](CN(C)Cc2ccccc2)[C@H](C)CN([C@@H](C)CO)C(=O)c2cc(NC(=O)Nc3ccccc3)ccc2O1,active
11,C[C@@H]1CN([C@H](C)CO)C(=O)Cc2cc(NC(=O)Nc3ccc(C(F)(F)F)cc3)ccc2O[C@@H]1CN(C)Cc1ccc(Oc2ccccc2)cc1,active
12,Cc1noc(C)c1NC(=O)Nc1ccc2c(c1)C(=O)N([C@@H](C)CO)C[C@@H](C)[C@H](CN(C)S(=O)(=O)c1ccccc1)OCCCC[C@@H](C)O2,inactive
13,C[C@H]1CN([C@@H](C)CO)C(=O)c2cccc(NS(=O)(=O)c3ccc(F)cc3)c2O[C@@H]1CN(C)CC1CC1,inactive
14,CC(C)(C)c1cc(CN)n[nH]1,inactive
15,CCOC(=O)N1CCN(C[C@@H](O)Cn2c(=O)c3c(ncn3C)n(C)c2=O)CC1,inactive
16,Cc1noc(C)c1NC(=O)Nc1ccc2c(c1)C(=O)N([C@@H](C)CO)C[C@@H](C)[C@@H](CN(C)Cc1ccc3c(c1)OCO3)OCCCC[C@@H](C)O2,inactive
17,CN1CCN(C(=O)C[C@@H]2C=C[C@@H](NC(=O)c3ccc4c(c3)OCO4)[C@H](CO)O2)CC1,inactive
18,C#CCN(O[C@@H](/C=C/[C@@H](O)CCn1cc(-c2cccc(/C=C/C(=O)NO)c2)nn1)C1CC1)[C@@H](Cc1ccccc1)C(=O)OC,inactive
19,C[C@@H]1CN([C@H](C)CO)C(=O)Cc2cc(NC(=O)Nc3ccc4c(c3)OCO4)ccc2O[C@@H]1CN(C)Cc1ccc(Oc2ccccc2)cc1,active
20,C[C@H](NC(=O)C[C@H]1C[C@H]2c3cc(NC(=O)Nc4ccc(C(F)(F)F)cc4)ccc3O[C@H]2[C@@H](CO)O1)c1ccccc1,inactive
21,CC(C)NC(=O)Nc1ccc2c(c1)C(=O)N([C@@H](C)CO)C[C@@H](C)[C@H](CN(C)Cc1ccc(-c3ccccc3)cc1)O2,inactive
22,Cc1ccc(S(=O)(=O)N(C)C[C@@H]2OCCCC[C@@H](C)Oc3ccc(NS(=O)(=O)c4ccc(Cl)cc4)cc3C(=O)N([C@H](C)CO)C[C@@H]2C)cc1,inactive
23,COC(=O)[C@H](Cc1ccc(-n2cc(-c3cccc(/C=C/C(=O)NO)c3)nn2)cc1)N1CC2=C[C@H]([C@@H](O)Cc3ccccc3)n3c(=O)n(C)c(=O)n3[C@@H]2[C@@H](C2CC2)O1,active
24,Cc1ccccc1-c1ccc2c(c1)O[C@@H](CN(C)C(=O)Nc1ccc(C(F)(F)F)cc1)[C@H](C)CN([C@H](C)CO)S2(=O)=O,inactive
25,COc1ccc(S(=O)(=O)Nc2cccc3c2O[C@H](CN(C)Cc2ccc(Cl)c(Cl)c2)[C@H](C)CN([C@@H](C)CO)C3=O)cc1,active

row,SMILES,cytotoxicity call
1,C[C@@H]1CN([C@H](C)CO)C(=O)c2cc(NS(=O)(=O)c3cn(C)cn3)ccc2O[C@H]1CN(C)CC1CCCCC1,inactive
2,CC(C)c1cc(N2CC[C@@H](N)C2)nc(N)n1,inactive
3,CCCN(C)C[C@@H]1OCCCC[C@@H](C)Oc2ccc(NS(C)(=O)=O)cc2C(=O)N([C@H](C)CO)C[C@H]1C,inactive
4,CN(C)C(=O)c1cccc(-c2cccc(-c3nc(C(=O)N4CCCCC4)cc4c3[C@H](CCO)N([S@@](=O)C(C)(C)C)C4)c2)c1,inactive
5,C[C@@H]1CN([C@H](C)CO)C(=O)c2c(c3ccccc3n2C)-c2ccccc2CO[C@H]1CN(C)C(=O)Nc1cccc(Cl)c1Cl,inactive
6,CN1C(=O)c2cc(NS(=O)(=O)c3ccc(F)cc3)ccc2OC[C@@H]2O[C@@H](CC(=O)NCC(F)(F)F)CC[C@H]21,inactive
7,C[C@@H]1CN([C@@H](C)CO)C(=O)c2c(c3ccccc3n2C)-c2ccccc2CO[C@H]1CN(C)Cc1ccc(Cl)c(Cl)c1,inactive
8,C[C@@H]1CN([C@H](C)CO)C(=O)Cc2cc(NC(=O)Nc3ccc4c(c3)OCO4)ccc2O[C@@H]1CN(C)Cc1ccc(C(=O)Nc2ccccc2N)cc1,active
9,COc1ccc([Si](C)(C)[C@H]2[C@H](CC(=O)N3Cc4ccccc4C[C@H]3CO)O[C@@]3(C(=O)N(Cc4ccc(N5C(=O)c6cccc7cccc5c67)cc4)c4ccccc43)[C@@H]2C)cc1,inactive
10,C[C@H]1CCCCO[C@H](CN(C)Cc2ccc(C(=O)O)cc2)[C@@H](C)CN([C@@H](C)CO)C(=O)c2cc(NC(=O)Cc3ccccc3)ccc2O1,inactive
11,CCNC(=S)N1CCCC[C@@H]1CO,inactive
12,N=C(N=C(N)N)Nc1ccccc1,inactive
13,C[C@@H]1CN([C@@H](C)CO)C(=O)c2cccc(NC(=O)c3cnccn3)c2O[C@@H]1CN(C)S(C)(=O)=O,inactive
14,COc1ccc(S(=O)(=O)Nc2ccc3c(c2)C(=O)N([C@@H](C)CO)C[C@@H](C)[C@@H](CN(C)C(=O)Nc2ccc4c(c2)OCO4)OCCCC[C@@H](C)O3)cc1,active
15,C[C@@H]1CN([C@@H](C)CO)C(=O)Cc2cc(NS(=O)(=O)c3ccc(F)cc3)ccc2O[C@@H]1CN(C)Cc1ccc(-c2ccccc2)cc1,active
16,COc1ccc(C(=O)CCC(=O)O)c2ccccc12,active
17,C[C@@H]1CN([C@@H](C)CO)C(=O)c2cc(NC(=O)Nc3ccc(F)cc3)ccc2O[C@H]1CN(C)CC1CCCCC1,inactive
18,C[C@@H]1CCCCO[C@@H](CN(C)CC2CC2)[C@@H](C)CN([C@H](C)CO)C(=O)c2cc(NS(C)(=O)=O)ccc2O1,inactive
19,C[C@@H]1O[C@@H](O[C@@H]2[C@@H](O)[C@H](C)O[C@@H](OC[C@H]3O[C@@H](Oc4c(-c5ccc(O)cc5)oc5cc(O)cc(O)c5c4=O)[C@H](O)[C@@H](O)[C@H]3O)[C@@H]2O)[C@H](O)[C@H](O)[C@H]1O,inactive
20,O=C(C[C@@H]1CC[C@H]2[C@@H](COC[C@@H](O)CN2S(=O)(=O)c2ccc(F)cc2)O1)NCc1ccc(Cl)c(Cl)c1,inactive
21,Cc1noc(C)c1S(=O)(=O)Nc1ccc2c(c1)C(=O)N([C@H](C)CO)C[C@H](C)[C@H](CN(C)CC1CC1)O2,inactive
22,C[C@@H]1CN([C@H](C)CO)C(=O)c2cc(NC(=O)C3CCCCC3)ccc2O[C@H]1CN(C)C(=O)Nc1cccc2ccccc12,inactive
23,Cc1nc2c(=O)n(C)c(=O)n(C)c2nc1Cl,active
24,Clc1ccc(C2=Nc3cccc4cccc(c34)N2)cc1,inactive
25,COc1ccc(S(=O)(=O)Nc2ccc3c(c2)C(=O)N([C@H](C)CO)C[C@H](C)[C@H](CN(C)C(=O)Nc2ccc(C(F)(F)F)cc2)OCCCC[C@H](C)O3)cc1,inactive

row,SMILES,cytotoxicity call
1,COc1ccc(CN(C)C[C@H]2OCCCC[C@@H](C)Oc3ccc(NS(=O)(=O)c4ccc(OC)cc4)cc3C(=O)N([C@@H](C)CO)C[C@@H]2C)cc1,inactive
2,Cc1ccc(S(=O)(=O)Nc2ccc3c(c2)C(=O)N([C@@H](C)CO)C[C@@H](C)[C@@H](CN(C)CC2CCCCC2)OCCCC[C@H](C)O3)cc1,inactive
3,COCCNC(=O)[C@H]1[C@H](CO)[C@H]2Cn3c(cccc3=O)[C@@H]1N2S(=O)(=O)c1ccccc1C,inactive
4,CCc1nc2ccc(C(=O)NC3CCN(Cc4ccccc4)CC3)cn2c1N(C)CCN1CCOCC1,inactive
5,COc1ccc(S(=O)(=O)Nc2ccc3c(c2)C(=O)N([C@@H](C)CO)C[C@@H](C)[C@@H](CN(C)S(C)(=O)=O)OCCCC[C@@H](C)O3)cc1,inactive
6,CCOC(=O)OC[C@@H]1[C@@H]2NC(=O)N(C)[C@@]1(COC(=O)NCCCCCC(=O)NO)Oc1ccccc12,inactive
7,C[C@@H]1CN([C@H](C)CO)C(=O)c2cc(NC(=O)Nc3ccc(C(F)(F)F)cc3)ccc2O[C@@H](C)CCCCO[C@H]1CN(C)S(=O)(=O)c1cccs1,inactive
8,Cn1cnc(S(=O)(=O)N2C[C@@H](O)COC[C@@H]3O[C@@H](CC(=O)NCc4cccc(F)c4)CC[C@H]32)c1,inactive
9,C[C@H]1CN([C@@H](C)CO)C(=O)c2cc(NS(=O)(=O)c3ccccc3)ccc2O[C@H]1CN(C)S(C)(=O)=O,inactive
10,C[C@@H]1CN([C@@H](C)CO)C(=O)c2cc(/C=C/c3ccccc3)cnc2O[C@H]1CN(C)C(=O)Nc1ccc(C(F)(F)F)cc1,inactive
11,C[C@H](CO)N1C[C@H](C)[C@H](CN(C)Cc2ccc(Oc3ccccc3)cc2)Oc2ccc(NC(=O)C3CC3)cc2C1=O,inactive
12,Cc1noc(C)c1NC(=O)N(C)C[C@H]1OCCCC[C@@H](C)Oc2ccc(NC(=O)Cc3ccccc3)cc2C(=O)N([C@H](C)CO)C[C@@H]1C,inactive
13,C[C@@H]1CN([C@@H](C)CO)C(=O)c2cc(NC(=O)Nc3ccc(F)cc3)ccc2O[C@@H](C)CCCCO[C@H]1CN(C)S(=O)(=O)c1ccccc1,inactive
14,Cc1noc(C)c1NC(=O)N(C)C[C@H]1Oc2ccc(NC(=O)Nc3cccc4ccccc34)cc2CC(=O)N([C@@H](C)CO)C[C@H]1C,inactive
15,C[C@@H]1CN([C@@H](C)CO)C(=O)c2cc(NC(=O)CCC(F)(F)F)ccc2O[C@H]1CN(C)Cc1ccc(-c2ccccc2)cc1,active
16,COc1ccccc1-c1cnc2c(c1)C(=O)N([C@H](C)CO)C[C@H](C)[C@H](CN(C)C(=O)c1cccnc1)O2,inactive
17,COc1ccc(S(=O)(=O)Nc2ccc3c(c2)CC(=O)N([C@@H](C)CO)C[C@@H](C)[C@@H](CN(C)Cc2ccc(Cl)c(Cl)c2)O3)cc1,active
18,C[C@H]1CN([C@@H](C)CO)S(=O)(=O)c2ccc(-c3cccnc3)cc2O[C@H]1CN(C)C(=O)c1ccc2c(c1)OCO2,inactive
19,C[C@@H]1CN([C@H](C)CO)C(=O)c2cc(NC(=O)CCCCCC(=O)Nc3ccccc3N)ccc2O[C@@H]1CN(C)Cc1ccc(Oc2ccccc2)cc1,active
20,Cc1noc(C)c1S(=O)(=O)Nc1ccc2c(c1)C(=O)N([C@H](C)CO)C[C@H](C)[C@H](CN(C)C(=O)Nc1cccc3ccccc13)OCCCC[C@@H](C)O2,inactive
21,C[C@@H]1CCCCO[C@@H](CN(C)S(=O)(=O)c2cccs2)[C@H](C)CN([C@H](C)CO)C(=O)c2cc(NC(=O)c3ccccc3)ccc2O1,active
22,CC(C)(O)C#Cc1cccc(-c2nc(C(=O)NCCCN3CCOCC3)cc3c2[C@@H](CCO)N(S(=O)C(C)(C)C)C3)c1 (stereo not given in full),inactive
23,C[C@@H]1CN([C@@H](C)CO)C(=O)c2cc(C#Cc3cccc(F)c3)cnc2O[C@H]1CN(C)CC1CCOCC1,inactive
24,CSCc1nc(=O)cc(C(=O)O)[nH]1,inactive
25,C[C@@H]1CCCCO[C@@H](CN(C)S(=O)(=O)c2ccccc2)[C@@H](C)CN([C@@H](C)CO)C(=O)c2cc(NC(=O)Nc3cccc4ccccc34)ccc2O1,inactive
